Source: PubChem BioAssay (NCI)
This is part of a sample that, as a whole, favours compounds with a hit. Of some 83,000 tested, about 20% had one in any assay.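 Percent growth is the endpoint: 0 to 100 indicates growth inhibition (40 means 60% inhibition), 0 means no net growth, and negative values indicate cell death.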 The source made the active and inactive calls. Rule for the calls: active = growth percent below 10; inactive = the rest.

How the values were obtained:
Assay in all cases: NCI-60 one-dose screen, 48 h (100 = growth as untreated, 0 = no growth, -100 = all killed)
Conditions in all cases: 10 µM unless noted
NCI-H23 lung = tested on: NCI-H23 lung
NCI-H226 lung = tested on: NCI-H226 lung
NCI-H322M lung = tested on: NCI-H322M lung
HOP-62 NSCLC = tested on: HOP-62 NSCLC
NCI-H460 lung = tested on: NCI-H460 lung
HOP-92 NSCLC = tested on: HOP-92 NSCLC
NCI-H522 lung = tested on: NCI-H522 lung
A549/ATCC NSCLC = tested on: A549/ATCC NSCLC
786-0 renal = tested on: 786-0 renal
COLO 205 colon = tested on: COLO 205 colon
DU-145 prostate = tested on: DU-145 prostate
MALME-3M melanoma = tested on: MALME-3M melanoma
MDA-MB-231 breast = tested on: MDA-MB-231 breast
RXF 393 renal = tested on: RXF 393 renal
SF-268 CNS = tested on: SF-268 CNS
SF-295 CNS = tested on: SF-295 CNS
SF-539 CNS = tested on: SF-539 CNS
UACC-257 melanoma = tested on: UACC-257 melanoma
M14 melanoma = tested on: M14 melanoma

Measured: growth

O=C(Cn1c2ccccc2c2ccncc21)N/N=C/c1cc(O)c(O)c(O)c1
inactive: NCI-H23 lung 103% | NCI-H226 lung 105% | NCI-H322M lung 108% | HOP-62 NSCLC 104% | NCI-H460 lung 101% | HOP-92 NSCLC 111% | NCI-H522 lung 84.5% | A549/ATCC NSCLC 101% | 786-0 renal 105% | COLO 205 colon 110% | DU-145 prostate 104% | MALME-3M melanoma 112% | MDA-MB-231 breast 101% | RXF 393 renal 97.7% | SF-268 CNS 98.1% | SF-295 CNS 110% | SF-539 CNS 93.1% | UACC-257 melanoma 98.8% | M14 melanoma 110%

CCCc1nn2c(CCC(=O)c3nc4ccc([N+](=O)[O-])cc4[nH]3)nnc2s1
inactive: NCI-H23 lung 94.4% | NCI-H226 lung 102% | NCI-H322M lung 97.9% | HOP-62 NSCLC 106% | NCI-H460 lung 104% | HOP-92 NSCLC 114% | NCI-H522 lung 104% | A549/ATCC NSCLC 99.9% | 786-0 renal 108% | COLO 205 colon 112% | DU-145 prostate 108% | MALME-3M melanoma 105% | MDA-MB-231 breast 95.9% | RXF 393 renal 114% | SF-268 CNS 100% | SF-295 CNS 104% | SF-539 CNS 103% | UACC-257 melanoma 113% | M14 melanoma 99.6%

C=C1C(=O)O[C@H]2[C@H]1CC/C(COC(=O)c1cccc3ccccc13)=C\CC[C@@]1(C)O[C@@H]21
inactive: NCI-H322M lung 36.8% | SF-295 CNS 47.8%
active: NCI-H23 lung 0.789% | NCI-H226 lung -79.9% | HOP-62 NSCLC -45.7% | NCI-H460 lung 7.53% | HOP-92 NSCLC -67.9% | NCI-H522 lung -84.5% | A549/ATCC NSCLC -55% | 786-0 renal -77.9% | COLO 205 colon -70.7% | DU-145 prostate -95.1% | MALME-3M melanoma -74.5% | MDA-MB-231 breast -67.7% | RXF 393 renal -89.6% | SF-268 CNS -66.4% | SF-539 CNS -93.1% | UACC-257 melanoma -13.9% | M14 melanoma -58.7%

CCCCNC(=O)Oc1ccc(/C(=C(/CC)Cc2ccccc2)c2ccc(OCCCN(C)C)cc2)cc1
inactive: NCI-H23 lung 91.7% | NCI-H226 lung 92.9% | NCI-H322M lung 83.1% | HOP-62 NSCLC 96.1% | NCI-H460 lung 63.7% | HOP-92 NSCLC 43.8% | NCI-H522 lung 88.1% | A549/ATCC NSCLC 69.5% | 786-0 renal 71.2% | COLO 205 colon 20.5% | DU-145 prostate 89.2% | MALME-3M melanoma 93.4% | MDA-MB-231 breast 78.9% | RXF 393 renal 70.7% | SF-268 CNS 77.8% | SF-295 CNS 94.9% | SF-539 CNS 88.5% | UACC-257 melanoma 104% | M14 melanoma 81.8%

COc1cc2ncnc(Oc3ccc(NC(=O)Nc4ccc(CN5CCOCC5)c(C(F)(F)F)c4)c4ccccc34)c2cc1OC
active: NCI-H226 lung 1.53% | HOP-92 NSCLC -2.3% | MALME-3M melanoma -11.1%
inactive: NCI-H23 lung 16.8% | NCI-H322M lung 19.3% | HOP-62 NSCLC 66.8% | NCI-H460 lung 25.4% | NCI-H522 lung 19.8% | A549/ATCC NSCLC 23.1% | 786-0 renal 37.1% | COLO 205 colon 13.4% | DU-145 prostate 32.6% | MDA-MB-231 breast 51.2% | RXF 393 renal 20.8% | SF-268 CNS 23.3% | SF-295 CNS 40.6% | SF-539 CNS 55.4% | UACC-257 melanoma 21.1% | M14 melanoma 20.4%

COc1ccc(C2CC(c3cc(Cl)c(C)cc3OC)=NN2c2ccc(S(N)(=O)=O)cc2)cc1OC (stereo not given)
inactive: NCI-H23 lung 75.8% | NCI-H226 lung 81.3% | NCI-H322M lung 104% | HOP-62 NSCLC 87.8% | NCI-H460 lung 89.8% | HOP-92 NSCLC 101% | NCI-H522 lung 74.3% | A549/ATCC NSCLC 73.2% | 786-0 renal 92.3% | COLO 205 colon 101% | DU-145 prostate 106% | MALME-3M melanoma 101% | MDA-MB-231 breast 84.6% | RXF 393 renal 77.7% | SF-268 CNS 90.1% | SF-295 CNS 123% | SF-539 CNS 103% | UACC-257 melanoma 87.2% | M14 melanoma 81.8%

Nc1nc(Cl)c2c(C(F)(F)F)cn(CC3CCNCC3)c2n1
active: NCI-H522 lung 5.07%
inactive: NCI-H23 lung 47.5% | NCI-H226 lung 111% | NCI-H322M lung 100% | HOP-62 NSCLC 103% | NCI-H460 lung 103% | HOP-92 NSCLC 57.9% | A549/ATCC NSCLC 94.2% | 786-0 renal 95.5% | COLO 205 colon 94% | DU-145 prostate 109% | MALME-3M melanoma 101% | MDA-MB-231 breast 54.2% | RXF 393 renal 52.9% | SF-268 CNS 96.2% | SF-295 CNS 105% | SF-539 CNS 107% | UACC-257 melanoma 83.8% | M14 melanoma 57.3%

COc1cc2nc(C(=O)N3CCCCC3)cc(Nc3ccccc3)c2cc1OC
inactive: NCI-H23 lung 96.7% | NCI-H226 lung 107% | NCI-H322M lung 96.1% | HOP-62 NSCLC 96% | NCI-H460 lung 102% | HOP-92 NSCLC 73.3% | NCI-H522 lung 65.7% | A549/ATCC NSCLC 98.1% | 786-0 renal 95.3% | COLO 205 colon 116% | DU-145 prostate 92.8% | MALME-3M melanoma 116% | MDA-MB-231 breast 88.6% | RXF 393 renal 101% | SF-268 CNS 84.2% | SF-295 CNS 96.3% | SF-539 CNS 95.5% | UACC-257 melanoma 108% | M14 melanoma 116%

N#CC1=C(N)Oc2c(ccc3ccccc23)C1c1cc(=O)oc2ccc(Cl)cc12 (stereo not given)
inactive: NCI-H23 lung 32.9% | NCI-H226 lung 98.3% | NCI-H322M lung 44.2% | HOP-62 NSCLC 33.3% | HOP-92 NSCLC 87.5% | A549/ATCC NSCLC 26.6% | 786-0 renal 29.4% | DU-145 prostate 19.4% | MALME-3M melanoma 77.8% | MDA-MB-231 breast 50% | SF-268 CNS 56.1% | SF-295 CNS 14.1% | UACC-257 melanoma 73.5%
active: NCI-H460 lung 8.96% | NCI-H522 lung 5.22% | COLO 205 colon -16.4% | RXF 393 renal 7.4% | SF-539 CNS 3.16% | M14 melanoma 3.47%

C=C1C(=O)O[C@H]2[C@H]1CC/C(COC(=O)c1ccc3ccccc3c1)=C\CC[C@@]1(C)O[C@@H]21
active: NCI-H23 lung 2.6% | NCI-H226 lung -82.3% | HOP-62 NSCLC -29.2% | NCI-H460 lung 8.67% | HOP-92 NSCLC -73.3% | NCI-H522 lung -77.3% | A549/ATCC NSCLC -52.7% | 786-0 renal -85.1% | COLO 205 colon -71.1% | DU-145 prostate -81.1% | MALME-3M melanoma -75.8% | MDA-MB-231 breast -62.3% | RXF 393 renal -91% | SF-268 CNS -41% | SF-539 CNS -94.9% | UACC-257 melanoma -24.6% | M14 melanoma -58.8%
inactive: NCI-H322M lung 45% | SF-295 CNS 43.1%

Clc1ccc2c(NCCNc3nc(Cl)nc4ccccc34)ccnc2c1
active: NCI-H23 lung -61.7% | NCI-H226 lung -80% | NCI-H322M lung -26.4% | HOP-62 NSCLC -68.6% | NCI-H460 lung -65.4% | HOP-92 NSCLC -67.6% | NCI-H522 lung -84.6% | A549/ATCC NSCLC -88% | 786-0 renal -94.1% | COLO 205 colon -85.8% | DU-145 prostate -3.33% | MALME-3M melanoma -87.3% | MDA-MB-231 breast -87.8% | RXF 393 renal -77.2% | SF-268 CNS -58.1% | SF-295 CNS -76.7% | SF-539 CNS -84% | M14 melanoma -89.1%
inactive: UACC-257 melanoma 91.1%

C=C1C(=O)O[C@H]2[C@H]1CC/C(COC(=O)c1ccc(Br)cc1)=C\CC[C@@]1(C)O[C@@H]21
active: NCI-H226 lung -55.8% | HOP-92 NSCLC -73% | NCI-H522 lung -78.1% | 786-0 renal -61% | COLO 205 colon -67.2% | DU-145 prostate -33.7% | MALME-3M melanoma -54.1% | MDA-MB-231 breast -56% | RXF 393 renal -86% | SF-539 CNS -76.3% | M14 melanoma -22.8%
inactive: NCI-H23 lung 32.6% | NCI-H322M lung 60.5% | HOP-62 NSCLC 25.8% | NCI-H460 lung 25.7% | A549/ATCC NSCLC 16.2% | SF-268 CNS 24.6% | SF-295 CNS 63.7% | UACC-257 melanoma 50.3%

C=CCn1c(SCC(=O)Nc2ccc(C(=O)/C=C/c3cc(OC)c(OC)c(OC)c3)cc2)nnc1-c1ccc(OC)cc1
inactive: NCI-H23 lung 22.2% | NCI-H322M lung 17.3% | HOP-92 NSCLC 21.3% | MALME-3M melanoma 46.1% | MDA-MB-231 breast 13.8% | UACC-257 melanoma 13.6%
active: NCI-H226 lung -36.5% | HOP-62 NSCLC -32.5% | NCI-H460 lung 0.762% | NCI-H522 lung -16.8% | A549/ATCC NSCLC 4.04% | 786-0 renal -30.8% | COLO 205 colon -7.79% | DU-145 prostate 5.32% | RXF 393 renal -81.6% | SF-268 CNS 5.5% | SF-295 CNS -21.4% | SF-539 CNS -17.6% | M14 melanoma 6.88%

O=C(CNc1cccnc1)Nc1ccc(C(=O)/C=C/c2ccc(Cl)cc2)cc1
inactive: NCI-H23 lung 91.7% | NCI-H226 lung 86.4% | NCI-H322M lung 95.9% | HOP-62 NSCLC 107% | NCI-H460 lung 93.5% | HOP-92 NSCLC 90.7% | NCI-H522 lung 89.4% | A549/ATCC NSCLC 88.3% | 786-0 renal 105% | COLO 205 colon 106% | DU-145 prostate 103% | MALME-3M melanoma 89.3% | MDA-MB-231 breast 77% | RXF 393 renal 98.8% | SF-268 CNS 91.4% | SF-295 CNS 93.9% | SF-539 CNS 99.6% | UACC-257 melanoma 105% | M14 melanoma 88.4%

CC1=C2C(=C[C@@](C)(CO)[C@@H]2OC(=O)N(C)CCN(C)C(=O)OC(C)(C)C)C(=O)[C@](C)(O)C12CC2
inactive: NCI-H23 lung 11.8% | NCI-H226 lung 106% | NCI-H322M lung 59.7% | NCI-H522 lung 57.7% | A549/ATCC NSCLC 10.4% | 786-0 renal 65.1% | COLO 205 colon 40.1% | MALME-3M melanoma 67.3% | MDA-MB-231 breast 48% | SF-539 CNS 57.9% | UACC-257 melanoma 100% | M14 melanoma 54.8%
active: HOP-62 NSCLC 9.97% | NCI-H460 lung 3.77% | HOP-92 NSCLC 8.11% | DU-145 prostate 8.82% | RXF 393 renal -57.3% | SF-268 CNS 4.84% | SF-295 CNS 5.06%
